The values that follow come from PubChem BioAssay.

The inhibition is the change of the read-out against control, counted positive when it falls.

Values without a mark were called inactive.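 How the source made its calls: active means inhibition above the screen-wide mean plus 3 SD, about 51%; inactive means the rest.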

For this test, the target named is ATP-binding cassette sub-family B member 6 (Homo sapiens) (UniProt Q9NP58). Kind of test: ABCB6 transporter inhibitors, pilot screen, K562-ABCB6 cells, flow cytometry, validation set (AID 588550).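 Further: 0% = DMSO wells and 100% = benzethonium chloride 70 µM positive control.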 As to conditions: K562-ABCB6 porphyrin accumulation, 1 h, at 10 µM, active compounds read high. For orientation: Flow cytometry measures light scatter and fluorescence of single cells or particles in a stream.
Chain of ATP-binding cassette sub-family B member 6 (Homo sapiens) (Q9NP58 whole entry, looked up): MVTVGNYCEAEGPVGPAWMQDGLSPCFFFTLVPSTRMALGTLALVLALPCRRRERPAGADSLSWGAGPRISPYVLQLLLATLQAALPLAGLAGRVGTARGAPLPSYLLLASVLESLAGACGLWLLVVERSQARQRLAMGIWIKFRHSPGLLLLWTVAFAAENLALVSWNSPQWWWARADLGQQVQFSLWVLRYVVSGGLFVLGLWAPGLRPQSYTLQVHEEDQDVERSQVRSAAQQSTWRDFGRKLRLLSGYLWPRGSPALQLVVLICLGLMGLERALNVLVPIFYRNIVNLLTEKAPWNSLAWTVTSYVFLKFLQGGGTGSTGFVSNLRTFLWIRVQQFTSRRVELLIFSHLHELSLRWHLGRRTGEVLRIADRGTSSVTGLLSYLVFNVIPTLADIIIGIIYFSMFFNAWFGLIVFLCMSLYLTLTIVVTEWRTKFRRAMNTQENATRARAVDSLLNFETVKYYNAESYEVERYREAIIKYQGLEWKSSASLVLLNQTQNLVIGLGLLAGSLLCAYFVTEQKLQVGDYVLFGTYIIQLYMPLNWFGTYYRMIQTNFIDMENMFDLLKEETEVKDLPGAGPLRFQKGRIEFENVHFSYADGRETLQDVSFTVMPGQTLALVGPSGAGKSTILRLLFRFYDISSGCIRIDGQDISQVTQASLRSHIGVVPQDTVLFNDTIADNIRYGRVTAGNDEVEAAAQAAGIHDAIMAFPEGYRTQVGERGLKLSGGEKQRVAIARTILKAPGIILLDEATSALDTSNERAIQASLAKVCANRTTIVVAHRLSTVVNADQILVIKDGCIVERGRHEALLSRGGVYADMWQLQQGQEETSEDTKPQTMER
As to `CCN(CC)C(=O)N1CCN(C)CC1`, the inhibition was 9%.

In the case of `CC1(C)[C@@H](O)CC[C@]2(C)[C@H]3C(=O)C=C4[C@@H]5C[C@@](C)(C(=O)O)CC[C@]5(C)CC[C@@]4(C)[C@]3(C)CC[C@@H]12`, the inhibition was 15%.

On to `O=C(Nc1ccc(Cl)cn1)Nc1ccccc1Cl`, for which the inhibition was -4%.

`COc1c(C=O)c(CCN(C)C(=O)c2ccc(F)cc2)cc2c1OCO2`: the inhibition was -2%. For `COc1ccc(C2C3=C(CC(C)(C)CC3=O)N(C)C3=C2C(=O)CC(C)(C)C3)cc1`, the inhibition was 3%. Regarding `CC(C)(Sc1cc(C(C)(C)C)c(O)c(C(C)(C)C)c1)Sc1cc(C(C)(C)C)c(O)c(C(C)(C)C)c1`, the inhibition is 21%. Regarding `CC(=O)NC(NC(=S)N1CCCCCC1)C(Cl)(Cl)Cl` (stereo not given), the inhibition was -1%. For `Cc1ccc2c(CC(=O)O)coc2c1`, the inhibition is 13%. For `COc1cccc(N2C(=O)CC(c3c[nH]c4ccccc34)C2=O)c1` (stereo not given), the inhibition was -26%. As for `CC1(CC(=O)Nc2ccccc2)NC(=S)N(c2ccccc2)N1` (stereo not given), the inhibition was 6%. In the case of `O=c1nc2n(c3c1oc1ccccc13)Cc1ccccc1-2`, the inhibition was -3%. For `COC(=O)c1ccc(NC(=O)C23CCC(C)(C(=O)O2)C3(C)C)cc1` (stereo not given), the inhibition is 6%. As for `c1cnc(N2CCN(Cc3ccc4c(c3)OCO4)CC2)nc1`, the inhibition was 2%. With `CCOC(=O)C1=C(N)Oc2c(c(=O)[nH]c3ccccc23)C1c1ccccc1` (stereo not given), the inhibition was 7%. For the compound `CCOc1ccc2[nH]c3c(=O)n(CCc4ccc(OC)cc4)cnc3c2c1`, the inhibition is 5%. As for `CC(=O)OC(C)C[N+](C)(C)C` (stereo not given), the inhibition was 6%. As for `CNc1c2c(nn1C)CCCC2`, the figure is -3%; as for `O=C(CN1C(=O)/C(=C/c2cccc(Br)c2)SC1=S)Nc1cccnc1`, -10%; as for `N/C(Cc1ccc(Cl)cc1Cl)=N\OC(=O)c1ccc(Br)o1`, 2%. Under `O=C(c1ccco1)N1CCCN(Cc2nc(-c3ccc4c(c3)OCO4)no2)CC1` stands 10%; under `Cc1ccc2c(c1)C(O)(C1COC(C)(C)CC1=O)C(=O)N2C` (stereo not given), 12%. Regarding `CC(C)(C)C(=O)N1CCCC1C(=O)O` (stereo not given), the inhibition was 2%. `COc1ccc(C2NC(=O)c3ccccc3O2)c(OC)c1OC` (stereo not given): the inhibition is 0%.

As to `CC(C(=O)O)c1cccc(C(=O)c2ccccc2)c1` (stereo not given), the inhibition is 20%. With `C[N+]1(C2CCC3CCCC2C3O)CCCCC1` (stereo not given), the inhibition was 32%.

Consider `CCc1cc(=O)oc2cc3occ(-c4ccc(OC)c(F)c4)c3cc12`, for which the inhibition is 15%. In the case of `COC(=O)[C@H]1[C@H]2C[C@@H]3c4[nH]c5cc(OC)ccc5c4CCN3C[C@H]2C[C@@H](OC(=O)c2ccc(N)cc2)[C@@H]1OC`, the inhibition was -53%. For the compound `O=C(CN1CCN(Cc2ccccc2)CC1)N1CCCc2c1c(=O)oc1ccc(O)cc21`, the inhibition is 3%. For `CCOc1ccc2ccccc2c1C(=O)N[C@@H]1C(=O)N2[C@@H]1SC(C)(C)[C@@H]2C(=O)O`, the inhibition was 8%. Regarding `COc1ccccc1N1CCN(CC(O)COc2cccc3ccccc23)CC1` (stereo not given), the inhibition was -4%.

Turning to `C[C@]12CC[C@@H]3c4ccc(O)cc4[C@@H](O)C[C@H]3[C@@H]1CC[C@@H]2O`, the inhibition was 11%. For the compound `O[C@H]1COC2C1OC[C@@H]2O` (stereo not given in full), the inhibition is 2%.

In the case of `O=C(NCCO)c1ccc(Cl)c(Cl)c1`, the inhibition was 9%. For the compound `O=C(Nc1ccc(C(=O)NC2CCCCC2)cc1)c1cccnc1`, the inhibition is 13%.

With `CC(=O)Oc1ccc(C(c2ccc(OC(C)=O)cc2)c2ccccn2)cc1`, the inhibition was 6%.

For `CC(CCc1ccccc1)NC(=O)/C=C/c1ccccc1` (stereo not given), the inhibition was 12%. In the case of `Cc1ccc2nc(NC3=NC(CC(=O)O)C(=O)N3)nc(C)c2c1` (stereo not given), the inhibition is 6%. Regarding `O=C(NC(Nc1ccccn1)C(Cl)(Cl)Cl)c1ccccc1` (stereo not given), the inhibition was -8%. For `NC(N)=N/N=C/c1cccc(Cl)c1Cl`, the inhibition was 4%.

Turning to `COc1ccccc1C(=O)Oc1ccc2c(c1)O/C(=C\c1ccncc1)C2=O`, the inhibition is -9%.
